Source: PubChem BioAssay (National Center for Advancing Translational Sciences (NCATS))
Only some compounds are listed: those with a hit (about 9.9% of all), similar ones and a draw of the others.
KB-V1 cytotox – qHTS assay for MDR1-selective chemotherapeutics: Primary screen using the drug-selected MDR subline cells KB-V1; KB-V1 MDR cells viability, CellTiter-Glo, 72 h; 3.4% of 400,000 active; Potency, µM (highest dose often 46.1 µM), actives largely listed as cytotoxic; note: potency is the fitted concentration of half-maximal effect; % is set by controls: 0 for no effect and ±100 for the full control effect; nearly all actives have a fitted effect of over 60% in size
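Cytotoxicity toward P-gp-expressing KB-V1 cells was determined as loss of CellTiter-Glo luminescence after 72 h at 37 degrees C. Compounds were tested in quantitative HTS format across a concentration range, with curves fitted to normalized data.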
SW480 rereplic – A quantitative high throughput screen for small molecules that induce DNA re-replication in SW480 colon adenocarcinoma cells | Potency, µM (doses to about 46.1 µM), for inactives: at the highest dose re-replication activation, most hits filed as activators | 1.8% of 340,000 active | SW480 DNA re-replication, Hoechst DNA content imaging, 48 h | AID 624297, 2012; note: potency is the fitted concentration of half-maximal effect; % of control where 0% means no effect; nearly all actives have a fitted effect of over 55% in size
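Readout is total intensity of Hoechst-stained nuclei, excited at 405 nm and collected at 500-530 nm. Compound treatment lasted 48 hr at 37 C in 5% CO2 before staining.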
KB-3-1 cytotox – qHTS assay for MDR1-selective chemotherapeutics: Primary screen using the parental adenocarcinoma cell KB-3-1; 1.4% of 400,000 active; KB-3-1 viability, CellTiter-Glo ATP luminescence, 72 h; Potency, µM (titrated, usually from 46.1 µM), usual class: cytotoxic; note: potency is the fitted concentration of half-maximal effect; % is set by controls: 0 for no effect and ±100 for the full control effect; nearly all actives have a fitted effect of over 60% in size
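Using CellTiter-Glo luminescence, growth of non-resistant KB-3-1 adenocarcinoma cells is assessed 72 h after pin-tool compound addition at 37 °C. Normalized responses across the concentration series yield fitted curves.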
IL-1B inflam inh – qHTS for Inhibitors of Inflammasome Signaling: IL-1-beta AlphaLISA Primary Screen | THP-1 LPS/ATP IL-1B secretion, AlphaLISA, 16 h; hits give low values | activity change, % at 57.5 µM | 4.7% of 360,000 active | AID 743279, 2014; in the data active = activity change below about -50%; inconclusive = mostly about -30% to -49%; note: % is set by controls: 0 for no effect and ±100 for the full control effect
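Secreted IL-1B measured by AlphaLISA bead assay after 16 h compound exposure of THP-1 cells; compounds (final up to 57.5 uM) added 1 h before LPS (250 ng/mL) and ATP (1.25 mM) stimulation; lower signal means less secretion.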
MCF10A rereplic – A quantitative high throughput screen for small molecules that induce DNA re-replication in MCF 10a normal breast cells; 2.9% of 350,000 active; Potency, µM (doses to about 46.1 µM), inactives show top-dose activity, positive = re-replication, usual class: activators; MCF 10A DNA re-replication, Hoechst nuclear intensity, 48 h; AID 624296, 2012; note: potency is the fitted concentration of half-maximal effect; % of control where 0% means no effect; nearly all actives have a fitted effect of over 50% in size
* = called active by the depositor; i = inactive; ? = inconclusive; . = no result given; [ ] = another dose, or the depositor's remark. Unless noted, calls come from the whole dose curve; as a rule, active = well fitted curve in the direction sought with a large enough effect; inconclusive = small, poorly fitted or top-dose-only effect, or another doubt; inactive = no such curve, though single readings can be large; an effect the other way counts as inactive or inconclusive.

SMILES	KB-V1 cytotox	SW480 rereplic	KB-3-1 cytotox	IL-1B inflam inh	MCF10A rereplic
Cc1cc(Oc2c(C(F)(F)F)oc3c(CN4CCC(C)CC4)c(O)ccc3c2=O)cc(C)c1Cl	i	.	i	.	.
Cn1cnc(S(=O)(=O)N2CCCCC2c2cc(C(=O)Nc3ccccc3Cl)no2)c1 (stereo not drawn)	i	.	i	24	.
CCCCOc1ccc2c(c1)C(=O)c1cc(O)ccc1-2	i	4%	i	-101*	?
O=C(NC1CC1)c1cccc2c1C(=O)c1ccc(N3CCC(Cc4ccccc4)CC3)cc1S2(=O)=O	?	?	i	17	?
CCCn1c(SCC(=O)NC2CCCC2)nnc1C(C)C	i	18µM*	i	-2	0%
COc1ccc2c(c1)C(C)=CC(C)(C)N2S(=O)(=O)c1ccc(NC(C)=O)cc1	i	1.5µM*	2.1µM*	67	?
O=C(Nc1cccc(C(F)(F)F)c1)Nc1nnc(N2CCCCCC2)s1	i	.	i	.	.
Cn1c(=O)c2c(nc(NCCNC(=O)c3ccco3)n2Cc2ccc(F)cc2)n(C)c1=O	?	-6%	?	49	2%
COC(=O)c1sc(NC(=O)COc2cccc3ccccc23)nc1C	?	-3%	i	0	18µM*
COc1ccc(CCNC(=O)CCN2C(=O)COc3ccc(C)cc32)cc1OC	?	-3%	i	-3	0%
Cc1cc(CNC(=O)Cc2ccccc2)c2ccccc2n1	?	2%	i	29	1%
COc1ccc2oc3cc(C)[n+]([O-])c(-c4ccc(Cl)cc4)c3c2c1	?	-1%	?	28	17%
CSc1nc2ccccc2cc1/C=C(\C#N)c1cccc(C)c1	15µM*	?	15µM*	-1	10µM*
Nc1c(C(=O)Nc2nc3ccccc3s2)sc2nc(-c3cccs3)ccc12	i	?	8.2µM*	-114*	4.1µM*
O=C(CSc1nc2cc(Cl)ccc2s1)NC1CCCc2ccccc21 (stereo not drawn)	16µM*	-4%	i	12	?
O=c1ccc(Oc2nc(N3CCOCC3)nc(N3CCOCC3)n2)n[nH]1	i	?	i	-19	-2%
N#CCSc1nccc(/C=C/c2ccccc2)n1	i	8%	i	-92*	10%
CCOc1ccc(N2C(=O)CC(N)C2=O)cc1 (stereo not drawn)	?	?	i	11	18µM*
Cc1nn(-c2ccccc2)c(Cl)c1CN(C(=O)CCl)c1ccc(Cl)cc1	21µM*	3.3µM*	?	-113*	?
Nc1nc(-c2ccc(-n3nncc3-c3ccco3)cc2)cs1	i	21%	i	-13	23µM*
COc1cc(-c2nc(S(=O)(=O)c3ccc(C)cc3)c(N(C)C)o2)cc(OC)c1OC	?	2%	i	-51*	?
C=CC#CC1(O)CC(C)N(C)CC1C (stereo not drawn)	i	-4%	i	-13	1%
CCc1cc2c(=O)c(-c3ccc4c(c3)OCO4)coc2c(CN(C)C)c1O	i	-4%	i	-2	7%
CC1CCc2c(sc(NC(=O)c3cc(-c4cccc(Cl)c4)on3)c2C(N)=O)C1 (stereo not drawn)	i	.	i	.	.
CCn1c(-c2ccccc2)csc1=Nc1ccc(O)cc1	i	4%	i	-95*	18%
SMILES	KB-V1 cytotox	SW480 rereplic	KB-3-1 cytotox	IL-1B inflam inh	MCF10A rereplic
Cc1ccc(Cl)c(OCCCN(C)Cc2ccccc2)c1	i	?	i	-77*	12%
Cc1ccc2nc(SCC(=O)N3CCCc4ccccc43)nc(=O)n2c1	18µM*	-8%	i	-14	-2%
O=C(CCl)Nc1cccc2ncccc12	?	?	?	-99*	?
COc1ccc2cc(C(=O)N/N=C/c3sc4ccccc4c3O)ccc2c1	23µM*	?	13µM*	1	?
CN(C)c1ccc(C(=O)N2CCN(c3cc(C(F)(F)F)nc4ccccc34)CC2)cc1	i	-5%	i	-55*	15%
O=C(NC(=S)Nc1ccc(Cl)cn1)c1cc([N+](=O)[O-])ccc1N1CCOCC1	i	-7%	i	-1	1%
Cc1cc(C)n2nc(SCc3nnc(SCc4ccccc4C)s3)nc2n1	21µM*	-20%	i	-7	-7%
Cc1occc1C(=O)N/N=C/C1=C(N2CCOCC2)C(=C\c2ccc(Cl)cc2Cl)/CC1	?	2.9µM*	i	-11	2.1µM*
COCCNC(=O)/C(C#N)=C/c1c(N2CCN(c3ccc(OC)cc3)CC2)nc2c(C)cccn2c1=O	i	?	i	?	122%
Nn1c(SCC(=O)Nc2ccc(N3CCOCC3)cc2)nnc1-c1ccccc1F	i	-2%	i	2	-1%
C#CC[N+](C)(C)CC#Cc1ccc(C)cc1	i	-14%	12µM*	?	6%
O=C(NC1CCCCC1)C(c1ccncc1)N(Cc1ccccc1)C(=O)c1ccc(-c2ccccc2)[nH]1 (stereo not drawn)	23µM*	?	?	-28	?
NC1=NC(=O)/C(=C/c2ccccc2OCC(=O)Nc2ccc(F)cc2)S1	i	-10%	i	14	0%
N#CN1C2CCC1CC(O)(c1ccccc1)C2 (stereo not drawn)	i	.	i	13	.
c1ccc(Cn2c[n+](Cc3ccccc3)c3ccccc32)cc1	i	-1%	23µM*	-4	1%
COc1ccc(S(=O)(=O)Cc2ccccc2)cc1N	?	6.5µM*	?	1	?
O=C(NNC(=S)NC1CCCCC1)c1cccs1	23µM*	16%	i	1	-1%
COc1ccc(NC(=O)N2CCc3c([nH]c4ccc(OC)cc34)C2c2ccc(OC)cc2)cc1 (stereo not drawn)	i	.	i	.	.
C[C@H](NC(=O)c1nc[nH]c1C(=O)N[C@@H](CCCCNC(=O)OC(C)(C)C)C(=O)OC(C)(C)C)c1ccccc1	21µM*	?	?	-52*	23%
CCCCCn1c(=O)c(-c2nc3ccccc3[nH]2)c(O)c2ccccc21	?	18µM*	?	112	?
Cc1ccc(C)c(C(=O)COC(=O)c2ccccc2N2C(=O)C3C4CCC(C4)C3C2=O)c1 (stereo not drawn)	4.1µM*	-1%	i	-11	0%
CC(NC(=O)COC(=O)C1CCN(c2ccc(C(F)(F)F)cn2)CC1)c1ccc(F)cc1 (stereo not drawn)	i	-3%	i	-11	3%
CC(=O)N1CCN(C(=S)Nc2ccc(SC(F)F)cc2)CC1	21µM*	2%	i	-5	11%
COc1ccc(NC(=O)/C(C#N)=C\c2ccc(Br)o2)cc1	i	10%	i	-27	-2%
